Experimental data: PubChem BioAssay (NCATS)
Inconclusive results are not listed. Unmarked numbers belong to inactive results. The source made the active and inactive calls. Calls follow the shape of the dose curve; as a rule, active = well fitted cell-killing curve with a large enough effect; inconclusive = small, poorly fitted or top-dose-only effect; inactive = flat fitted curve, though single readings scatter.

Test: Cellular viability qHTS for adrenocortical cancer (ACC) cell line SW-13 (AID 1963989); also: nearly all actives have a fitted effect of over 65% in size;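 as to activity (max response): cells grown in serum-free medium with ITS supplement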
Conditions: SW-13 ACC cells viability, CellTiter-Glo, 48 h; activity (max response): active compounds read low
In short: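 Here, serum-free SW-13 cultures were dosed up to 46 uM. Following 48 h, ATP-dependent luminescence (CellTiter-Glo) reported viable cells, and logistic modeling produced IC50 values.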
% is scaled to controls: 0 for no effect and ±100 for the full control effect; potency is read from the fitted curve at half-maximal effect.

Compound	activity (max response)	Potency
CC(=O)OC/C=C(C)/C=C/C=C(C)/C=C/C1=C(C)CCCC1(C)C	4.17%	–
CC(=O)[C@H]1CC[C@H]2[C@@H]3C=CC4=CC(=O)CC[C@@]4(C)[C@@H]3CC[C@]12C	-20.4%	–
COc1cc2c3c(n(CCCNCCO)c(=O)c2cc1OC)-c1cc2c(cc1C3=O)OCO2	–	0.447 µM (active)
Cc1ccc(C(=O)Oc2ccc(C(O)CNC(C)(C)C)cc2OC(=O)c2ccc(C)cc2)cc1 (stereo not given)	-16%	–
CCCCCC1Nc2cc(C(F)(F)F)c(S(N)(=O)=O)cc2S(=O)(=O)N1 (stereo not given)	4.72%	–
CONC(=O)Nc1ccc(-c2sc3c(c2CN(C)C)c(=O)n(-c2ccc(OC)nn2)c(=O)n3Cc2c(F)cccc2F)cc1	-5.64%	–
C[C@H](NC(=O)[C@H]1NCC[C@@H]1O)c1ccc(-c2noc(CCC3CCCC3)n2)cc1	-20.3%	–
CC(C)(Cc1c[nH]c2ccccc12)NCC(O)COc1ccccc1C#N (stereo not given)	-3.72%	–
CCCC(C(=O)OCCN(CC)CC)(c1ccccc1)c1ccccc1	–	20.6 µM (active)
O=C(Nc1ccccc1)Nc1ccc(-c2ccc(C(=O)[C@@H]3CCC[C@H]3C(=O)O)cc2)cc1	-19.9%	–
c1ccc2c(c1)CCCC2C1=NCCN1 (stereo not given)	5.7%	–
OC(CCCN1CCCCC1)(c1ccccc1)c1ccccc1	-5.81%	–
C[C@]12CC[C@H](O)CC1=CC[C@@H]1[C@@H]2CC[C@]2(C)C(c3cccnc3)=CC[C@@H]12	2.71%	–
c1ccc(CNCCNCc2ccccc2)cc1	-0.207%	–
CN1CCCCC1CCN1c2ccccc2Sc2ccc(S(C)=O)cc21 (stereo not given)	-6.63%	–
COC(=O)[C@H]1[C@H]2C[C@@H]3c4[nH]c5cc(OC)ccc5c4CCN3C[C@H]2C[C@@H](OC(=O)c2cc(OC)c(OC)c(OC)c2)[C@@H]1OC	-15.6%	–
CN1CCN(C2=Nc3ccccc3Oc3ccc(Cl)cc32)CC1	-13.7%	–
CC(C)OC(=O)[C@H](C)N[P@](=O)(OC[C@H]1O[C@@H](n2ccc(=O)[nH]c2=O)[C@](C)(F)[C@@H]1O)Oc1ccccc1	–	3.98 µM (active)
CC(CC1c2ccccc2CCc2ccccc21)CN(C)C (stereo not given)	-20.3%	–
O=C(O)CNC(=O)c1ncc(-c2cccc(Cl)c2)cc1O	5.73%	–

Compound	activity (max response)	Potency
CC(C)=CCC/C(C)=C/CC/C(C)=C/CSc1ccccc1C(=O)O	-19.3%	–
CCCCCCCCCCCCCCCCCCNC(=O)OC1CCN(C(=O)OC[C@H](COC(=O)N(Cc2cccc[n+]2CC)C(=O)c2ccccc2OC)OC)CC1	–	7.31 µM (active)
N#CCC1(n2cc(-c3ncnc4[nH]ccc34)cn2)CN(C2CCN(C(=O)c3ccnc(C(F)(F)F)c3F)CC2)C1	-10.7%	–
CCCc1c(OCCCCc2nn[nH]n2)ccc(C(C)=O)c1O	-4.43%	–
O=C1NC(=O)/C(=C/c2ccc(-c3ccc(F)cc3O)o2)S1	–	28.2 µM (active)
CC1Cc2ccccc2N1C(=O)Cc1nc(N2CCOCC2)cc(=O)[nH]1 (stereo not given)	-14.8%	–
CNC(=O)c1c(C)oc2cc(Oc3ncnc4cc(OC)c(OC)cc34)ccc12	9.66%	–
Cn1c(=O)c(Oc2ccc(F)cc2F)cc2cnc(NC3CCOCC3)nc21	-3.03%	–
NC(N)=NCCN1CCCCCCC1	5.33%	–
Cc1cc(CC(=O)O)c(C)n1-c1ccc(Cl)cc1	4.84%	–
C[n+]1cc2c3c(ccc2c2ccc4cc5c(cc4c21)OCO5)OCO3	–	2.24 µM (active)
Cc1ccc(CCn2c3c(c4cc(Cl)ccc42)CN(C)CC3)cn1	-12.3%	–
COc1cc2c3c(n(CCCn4ccnc4)c(=O)c2cc1OC)-c1cc2c(cc1C3=O)OCO2	–	0.0316 µM (active)
CC1CC(=O)NN=C1c1ccc(NCC(C)(C)NCC(O)COc2cc(Cl)ccc2C#N)cc1 (stereo not given)	-8.94%	–
CO[C@@]1(NC(=O)CSCC#N)C(=O)N2C(C(=O)O)=C(CSc3nnnn3C)CS[C@@H]21	9.84%	–
COc1cc2c3c(n(CCCN4CCOCC4)c(=O)c2cc1OC)-c1cc2c(cc1C3=O)OCO2	–	2.51 µM (active)
Cc1c(F)cc(C(=O)NC2CC2)cc1-c1c(F)cn2c(C(C)(C)C)nnc2c1F	-10.3%	–
CC(C)(Oc1ccc(Cl)cc1)C(=O)OCCCOC(=O)C(C)(C)Oc1ccc(Cl)cc1	0.371%	–
OC(CCN1CCCCC1)(c1ccccc1)c1ccccc1	3.2%	–
O=c1c(-n2ccnn2)c[nH]n1-c1cc(N2CCOCC2)ncn1	-5.69%	–
